# Compound activity: PubChem BioAssay, several laboratories
# Only some compounds are listed: those with a hit (about 1.6% of all), similar ones and a draw of the others.
# PriA SSB inh = blocks PriA binding to SSB C-terminal tail | 430,000 tested, 0.6% active | inhibition, % at 33 µM | AlphaScreen SSBct-PriA binding, biotinylated peptide; in the data active = inhibition mostly above about 37%, no sharp cut-off; inactive = mostly below about 20%
# Vc quorum ag = induces V. cholerae light production without autoinducers. V. cholerae BH1578 lux reporter, luminescence, 6 h. activation, % at 18.7 µM. 350,000 tested, 0.16% active. AID 588436; in the data active = activation mostly above about 9.7%, no sharp cut-off
# PrP 5UTR inh = inhibition of PrP 5' UTR reporter expression. cell-based PrP 5' UTR mRNA reporter, plate reader. inhibition, % (no concentration beside the values). 340,000 tested, 0.35% active. AID 488862; in the data active = inhibition above about 52%
# SARS 3CLpro inh = SARS-CoV 3CLpro protease inhibition; AID 1706; 290,000 tested, 0.14% active; P0C6X7; recombinant SARS-CoV 3CLpro, quenched FRET peptide cleavage; inhibition, % at 6 µM; in the data active = inhibition above about 12%
# PrPC TRFRET = inhibitors of human cell surface prion protein PrPC. P04156. TR-FRET read-out. inhibition, % at 13.8 µM. 370,000 tested, 0.43% active. AID 720596; in the data active = inhibition above about 24%
# PfHsp40 yeast = compounds rescuing yeast from Plasmodium falciparum HSP40 toxicity. S. cerevisiae expressing PfHsp40, growth rescue, ATP luminescence. growth rescue, % at 12.5 µM. 340,000 tested, 0.68% active. AID 504582; in the data active = growth rescue above about 28%, passing the limit was not always enough;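 also: yeast W303a lacking pdr1 and pdr3 grown in galactose medium; growth measured after three days at 30 °C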
# PrPC TRFRET cf = cell surface PrPC inhibition, TR-FRET confirmation; shares compounds with PrPC TRFRET; cell surface PrPC level; inhibition, % at 13.8 µM; 1,500 tested, 65% active; in the data active = inhibition above about 25%
# LD9 tox = LD9 cell cytotoxicity, PrPc inhibitor counter-screen; 1,500 tested, 29% active; LD9 cells cytotoxicity, luminescence viability; inhibition, % at 13.8 µM; shares compounds with PrPC TRFRET; in the data active = inhibition above about 9.5%
# Hits are given with their value; . = inactive; ? = inconclusive; / = no result shown.
SMILES,PriA SSB inh,Vc quorum ag,PrP 5UTR inh,SARS 3CLpro inh,PrPC TRFRET,PfHsp40 yeast,PrPC TRFRET cf,LD9 tox
Cn1cccc1/C=N\NC(=O)Cc1ccc(Br)c2ccccc12,/,/,.,.,31,.,35,.
Cn1nnnc1Sc1ncnc2scc(-c3ccc(Br)cc3)c12,.,.,.,/,25,.,27,22
CCC1=C(CC2NCCc3ccccc32)CC2c3cc(OC)c(OC)cc3CCN2C1 (stereo unspecified),.,.,.,/,76.4,.,82.7,27.9
Cc1ccc(C(=O)Nc2nc(-c3ccccn3)cs2)o1,.,.,.,.,.,.,/,/
CC(C)c1ccc(/C=C(\c2nc3ccccc3[nH]2)S(=O)(=O)c2ccccc2)cc1,.,.,.,.,43,.,44,.
COC(=O)/C(C(C)=O)=C(/C=C/C=C/N(C)C)N(C)C,.,.,.,.,50,.,.,.
CCCNC(=O)c1nnsc1S(=O)c1ccc(Cl)cc1 (stereo unspecified),.,.,.,.,91,.,.,95
NNC(=O)C(=O)Nc1ccc(O)cc1,.,.,.,.,31.0,.,.,.
CCCCC1=CC2=C(c3ccco3)C(=O)C(C)(OC(=O)c3ccc(OC)cc3)C(=O)C2=CN1CCc1ccccn1 (stereo unspecified),.,.,.,/,26,.,33,.
O=C(N[C@H]1CC(=O)N(C2CC2)C1)c1ccc2c(c1)OCO2,.,/,/,/,/,/,/,/
CCC(=O)NC(c1ccc(Cl)cc1Cl)c1ccc2cccnc2c1O (stereo unspecified),.,.,.,.,28.5,122.3,.,24.8
CC(Oc1ccccc1)C(=O)NCc1cnn2c1CCCC2 (stereo unspecified),.,/,/,/,/,/,/,/
O=C(Nc1ccc(Br)c2ccccc12)c1ccc2ccccc2c1O,.,.,.,.,35,.,64,21
Cc1ccc2c(c1)[C@H]1[C@H](CO2)[C@H](c2ccccc2)[C@]2(C)C(=O)Nc3cc(F)c(F)cc3C(=O)N12,.,.,.,/,29.1,.,.,.
Cc1nc2ccccc2nc1SCC(=O)N1CCC(C)CC1,.,.,.,.,55,.,50,.
O=C(Sc1cccc2cccnc12)c1ccccc1Br,/,.,.,.,30,119,.,83
Oc1ccc(CNc2cccc(F)c2)c2cccnc12,.,/,/,/,.,/,/,/
CC#CCOC(=O)c1c(C)nc2sc3c(c2c1N)CCC(O)C3 (stereo unspecified),.,.,.,/,42.0,.,27.4,11.6
OC(Cn1cncn1)c1ccc(Cl)cc1 (stereo unspecified),.,.,.,.,.,.,/,/
Cc1ccc(Sc2c(O)c3ccccc3n(C)c2=O)cc1,.,.,.,.,45,.,59,.
Cc1c(NC(=S)NNC(=O)c2ccccc2)c(=O)n(-c2ccccc2)n1C,.,/,/,/,/,/,/,/
O=C(NCc1ccco1)c1cccc(-c2nnc(-c3ccccc3)o2)c1,.,.,.,.,26.2,.,.,.
O=S(=O)(/C(=C/c1ccc(C(F)(F)F)cc1)c1nc2ccccc2[nH]1)c1ccccc1,.,.,.,.,38,.,79,97
CC(C)NC(=O)c1ccc2c(=O)n(-c3ccc(F)cc3)c(SCC(=O)c3ccccc3)nc2c1,.,/,/,/,/,/,/,/
COc1cc(/C=N\Nc2nc3ccccc3[nH]2)cc(OC)c1OC,/,.,.,.,.,.,/,/
SMILES,PriA SSB inh,Vc quorum ag,PrP 5UTR inh,SARS 3CLpro inh,PrPC TRFRET,PfHsp40 yeast,PrPC TRFRET cf,LD9 tox
O=C(O)CCC(=O)NNC(=O)COc1ccc2ccccc2c1Br,.,.,.,.,45.9,.,85.2,.
O=C(NNc1ccccc1)C(=O)NNS(=O)(=O)c1ccc(CCCl)cc1,.,.,.,.,27,.,.,.
CCCC(=O)NC(c1ccccc1Cl)c1ccc2cccnc2c1O (stereo unspecified),.,.,.,.,26.9,?,28.0,33.6
O=C(Nc1ccn(Cc2ccccc2F)n1)c1ccc(COc2ccc(Br)cc2)cc1,.,.,.,.,32,.,.,.
COc1ccc(CCN2C(=O)CNC2=S)cc1,.,/,/,/,/,/,/,/
Cc1cc(NC(=O)c2ccco2)n(-c2nc3ccccc3s2)n1,.,/,/,/,/,/,/,/
CCc1c(C)sc(NC(=O)c2cccs2)c1C(=O)OC(C)C,.,.,.,.,.,.,/,/
COc1ccc2c(Cl)c(C(N)=O)sc2c1,.,.,.,.,79,.,99,.
CN(C)c1ccc(-c2cc(O)c3ncccc3c2)cc1,.,.,.,/,.,.,/,/
N#Cc1ccccc1NC(=O)CC1SC(=Nc2ccccc2)N(c2ccccc2)C1=O (stereo unspecified),.,/,/,/,/,/,/,/
Cc1c(OCC(N)=O)ccc2c(-c3ccccc3)cc(=O)oc12,.,.,.,.,26.6,.,.,.
O=C(Cc1nnc(-c2ccccc2)o1)NCc1ccco1,.,/,/,/,/,/,/,/
Cc1cccc(Oc2nc(-c3ccncc3)nc3ccccc23)c1,.,.,.,.,.,.,/,/
COc1ccc(-c2c(C#Cc3ccsc3)c3cc(Br)ccc3n2C)cc1,.,.,.,/,.,.,/,/
COc1ccc(Cl)cc1-c1n[nH]c(=S)o1,.,.,.,.,69,.,85,.
Cc1cc(C)n(CCNC(=O)c2cc(C3CC3)on2)n1,.,/,/,/,/,/,/,/
O=C(Nc1nc(-c2ccco2)cs1)c1ccccc1,.,.,.,.,.,.,/,/
Cc1ccc2nc3c(c(Nc4cccc(O)c4)c2c1)CCC3,.,.,.,.,25,.,.,16
Cc1ccc(NC(=O)Nc2cnc(Oc3ccccc3)nc2)cc1F,.,/,/,/,/,/,/,/
COc1ccc(N(C(C)C(=O)N2CCCC2)S(C)(=O)=O)cc1 (stereo unspecified),.,.,.,.,49.7,.,.,.
O=C1NC(=Nc2cccc(Cl)c2Cl)S/C1=C\c1ccc(O)cc1,.,/,/,/,/,/,/,/
CCCS(=O)(=O)NCCNC(=O)c1ccc(NC(=O)C(C)(C)C)cc1,.,/,/,/,/,/,/,/
Oc1ccc(CNc2ccccc2Br)c2cccnc12,.,/,/,/,.,/,/,/
CC(=O)N1CCC2(CC1)OCCN2S(=O)(=O)c1ccc(C)cc1,.,/,/,/,/,/,/,/
O=C(NCCn1ccc(C(F)(F)F)n1)c1cc(-c2ccco2)on1,.,/,/,/,/,/,/,/
CCOc1cc(C2NC(=O)NC(c3ccccc3)=C2C(C)=O)ccc1OCC(N)=O (stereo unspecified),.,.,.,.,.,.,/,/
COc1ccc(Cl)cc1C(=O)NC[C@H](OC)c1ccccc1Cl,.,/,/,/,/,/,/,/
NC(Cc1ccc(Cl)cc1)c1csc(NC(=O)NCC2CCCCC2)n1 (stereo unspecified),/,.,/,/,61,/,42,.
COc1ccccc1-c1n[nH]c(=S)o1,.,.,.,.,48,.,48,.
Cc1cc2cc(CNS(=O)(=O)c3ccccc3)ccc2n1C,.,.,.,.,35,.,29,.
